Source: PubChem BioAssay
NPC1 promoter act: activates the NPC1 promoter; Huh7 NPC1 promoter luciferase reporter, 24 h; 2.4% of 320,000 active; AID 485313; Potency, µM (doses to about 9.22 µM), actives largely listed as activators; also: nearly all actives have a fitted effect of over 60% in size
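Cells: Huh7 expressing luciferase under the NPC1 promoter, 1500/well. Seeded 2 h, compound added, incubated 24 h at 37 °C. Luciferase reagent, 10 min ambient, then luminescence.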
FLuc modulator: firefly luciferase modulation, counter-screen for miR-21 project. AID 588342. 6.9% of 360,000 active. purified FLuc, Km substrates, luminescence inhibition. P08659. Potency, µM (series often up to 57.5 µM), actives largely listed as inhibitors; also: nearly all actives have a fitted effect of over 55% in size
Target sequence (P08659 whole entry, looked up): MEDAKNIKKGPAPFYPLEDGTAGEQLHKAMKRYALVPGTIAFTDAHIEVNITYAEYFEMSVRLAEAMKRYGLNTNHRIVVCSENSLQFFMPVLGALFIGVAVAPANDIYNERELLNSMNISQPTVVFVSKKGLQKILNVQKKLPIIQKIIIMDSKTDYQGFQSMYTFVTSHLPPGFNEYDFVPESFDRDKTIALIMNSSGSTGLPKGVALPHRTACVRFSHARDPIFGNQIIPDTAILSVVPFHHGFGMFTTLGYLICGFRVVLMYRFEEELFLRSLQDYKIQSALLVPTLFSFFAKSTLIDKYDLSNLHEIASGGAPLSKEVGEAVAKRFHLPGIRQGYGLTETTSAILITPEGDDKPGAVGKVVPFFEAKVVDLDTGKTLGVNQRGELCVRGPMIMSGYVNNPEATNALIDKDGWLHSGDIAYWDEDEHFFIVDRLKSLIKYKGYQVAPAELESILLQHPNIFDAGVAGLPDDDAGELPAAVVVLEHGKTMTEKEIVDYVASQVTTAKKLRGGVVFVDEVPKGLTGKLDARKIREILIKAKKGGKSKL
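Biochemical qHTS of compounds, final roughly 60 µM downward over six points, against 10 nM purified firefly luciferase using Km concentrations of substrates (10 uM D-luciferin, 10 uM ATP) in Tris acetate pH 7.5 buffer; luminescence output.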
SMN2 splice enh: increases expression of the SMN2 splice variant; HEK293 SMN2-luciferase splicing reporter, luminescence, 30-36 h; Potency, µM (doses to about 46.1 µM), actives largely listed as activators; 2.8% of 210,000 active; AID 1458; also: nearly all actives have a fitted effect of over 55% in size
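qHTS luciferase splicing reporter: luminescence rises when SMN2 exon 7 is included in transfected HEK293 cells. Compound exposure lasted 30-36 h at 37C, with 4.5 mM final sodium butyrate as control, followed by a ONE-Glo read.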
ELG1 genotox: induces genotoxicity in HEK293T cells with luciferase-tagged ELG1. HEK293T ELG1-luciferase reporter, luminescence, 16 h. 1.3% of 330,000 active. AID 504466. Potency, µM (series often up to 46 µM), hits mostly activators; also: nearly all actives have a fitted effect of over 60% in size
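Step 1: seed 2,000 HEK293T ELG1-luciferase cells per well. Step 2: add compound or DMSO, incubate 16 hr at 37 °C. Step 3: ONE-Glo, 30 min at room temperature, read luminescence.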
Rab9 prom act: activators of Rab9 promoter; AID 485297; 2.8% of 320,000 active; Potency, µM (series often up to 9.22 µM), actives largely listed as activators; Huh7 Rab9 promoter-luciferase reporter, luminescence, 24 h; also: nearly all actives have a fitted effect of over 60% in size
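Promoter activation is measured as luciferase luminescence in Huh7 cells stably transfected with a Rab9 promoter–luciferase construct, following 24 h compound exposure at 37 °C and 10 min reagent incubation at ambient temperature.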
Numbers stand for hits; – = inactive; ? = inconclusive; · = not tested or not shown; [ ] = dose if it differs, or a comment. The list is not random: actives were taken first. Their share in the collection is about 7.4%. Calls follow the shape of the dose curve; as a rule, active = well fitted curve in the direction sought with a large enough effect; inconclusive = small, poorly fitted or top-dose-only effect, or another doubt; inactive = no such curve, though single readings can be large; an effect the other way counts as inactive or inconclusive.

SMILES	NPC1 promoter act	FLuc modulator	SMN2 splice enh	ELG1 genotox	Rab9 prom act
COc1cccc(CNc2ncc(Br)cc2Br)c1O	?	27µM	–	–	?
O=C(COC(=O)c1ccccc1-n1cnnn1)c1ccccc1	–	19µM	·	–	–
CC(/C=N\NC(=O)c1cc(C)oc1C)=C\c1ccccc1	?	2.1µM	?	?	2.5µM
COc1n[nH]c(C(=O)NCc2ccccc2)c1[N+](=O)[O-]	–	?	–	–	–
Cc1ccccc1OCC(=O)OCC(=O)c1ccc(OC(=O)c2ccccc2)cc1	–	–	–	–	–
S=C(Nc1ccccc1)Nc1nc2ccccc2n1CCOc1ccc(Br)cc1	–	–	–	?	–
COc1ccccc1NC(=O)c1ccc2nc(C)sc2c1	4µM	?	·	–	?
N#Cc1c(N)nc2c(c1-c1ccc3c(c1)OCO3)CCc1ccccc1-2	–	–	?	–	–
COc1cccc2[nH]c(-c3ccccn3)nc12	·	·	3.98µM	·	·
Cc1ccc(C(=O)Nc2ccc3nc(C)sc3c2)s1	2.2µM	6.7µM	13µM	?	1.8µM
O=C(Nc1ccc(F)cc1Cl)c1ccc2c(=O)n3c(nc2c1)CCCCC3	?	–	–	?	?
COc1ccc(-c2nc3ccccc3n2Cc2ccccc2)cc1	–	?	–	–	–
CCCC(=O)N1CCN(c2ccc(NC(=O)c3sc4ccccc4c3Cl)cc2)CC1	–	–	–	?	–
Cc1ccc(C(=O)Nn2cnc3ccccc3c2=O)cc1C	3.16µM	13.5µM	·	?	2.51µM
O=C(Nc1ccc(Cc2ccncc2)cc1)c1cccs1	–	?	–	–	–
CN1CCSc2ccc(C(=O)NCc3ccccc3)cc21	–	?	–	–	–
Cc1ccc(-c2nn(C)c(=O)c3ccccc23)cc1S(=O)(=O)N1CCCC1	–	–	–	16.4µM	–
Fc1ccccc1CSc1nnc(-c2cccs2)o1	1.8µM	5.4µM	13µM	8.2µM	1.8µM
O=C(N/N=C/C1CC2CCC1C2)c1c[nH]c2ccccc12 (stereo not given)	–	4.78µM	·	–	–
CCn1c(/C=C/c2c[nH]c3ccccc23)nc2ccccc2c1=O	1.6µM	5.4µM	·	2.6µM	1.4µM
COC(=O)c1ccc2c(=O)[nH]c(COC(=O)c3c(-c4ccccc4Cl)noc3C)nc2c1	–	–	·	–	–
CCN(CC)C(=O)COc1ccc(/C(C)=N/NC(=O)c2ccccc2O)cc1	–	6.75µM	–	–	?
CN(C(=O)c1ccco1)c1nnc(-c2ccc(F)cc2)s1	2.2µM	6.7µM	·	?	3.2µM
O=C(N/N=C/c1ccsc1)c1cc(-c2ccncc2)nc2ccccc12	–	?	–	–	–
CC(=O)Nc1ccc(-c2nnc(SCC(=O)Nc3ccc4c(c3)oc3ccccc34)n2C)cc1	?	1.2µM	–	–	?
SMILES	NPC1 promoter act	FLuc modulator	SMN2 splice enh	ELG1 genotox	Rab9 prom act
COc1ccccc1C(=O)Nc1nc(-c2ccccc2)ns1	·	?	–	·	·
COC(=O)c1ccccc1NC(=O)COC(=O)[C@H](C)NC(N)=O	–	–	·	–	–
Cc1nc2cnc(OCc3ccccc3)nc2n(Cc2ccc(F)cc2)c1=O	·	·	–	·	·
CC(C)(C)NC(=O)C1Cc2ccccc2CN1 (stereo not given)	–	–	–	–	–
COc1ccc(/C=N/n2nnnc2N)c(OC)c1	–	?	·	–	–
CCOc1ccc(-c2nnc(SCC(=O)NCc3ccccc3Cl)o2)cc1	·	16.9µM	·	·	·
O=C(O)/C(=C1\OC(=O)c2ccccc21)c1ccccc1	–	27µM	–	–	–
COc1cccc(C(=O)N(Cc2ccco2)c2ccccn2)c1	·	–	·	·	·
O=C(CC(=O)Nc1cccc(Cl)c1Cl)Nc1cccc(Cl)c1Cl	–	–	·	–	–
O=C(CCNS(=O)(=O)c1ccc(F)c(Cl)c1)NCc1ccccc1F	·	·	·	–	·
CC(C)(C)c1ccc(C(=O)Nc2ccc(C(=O)OCc3cc(=O)n4ccsc4n3)cc2)cc1	·	–	·	·	·
Cc1cc(OC(C)C(=O)NCCCN2CCOCC2)ccc1Cl (stereo not given)	–	–	·	–	–
CC(C)SCc1nc2ccccc2[nH]1	–	–	–	–	–
COc1ccc(-c2nnc(SCC(=O)Nc3cc(OC)ccc3OC)nc2-c2ccc(OC)cc2)cc1	·	–	·	·	·
COc1ccc(N2CCN(C3CCCN(Cc4cccc(C(C)=O)c4)C3)CC2)cc1 (stereo not given)	–	–	·	–	–
COc1ccc(C(CNC(=O)CN2C(=O)NC3(CCCC3)C2=O)N(C)C)cc1 (stereo not given)	–	–	·	–	–
Cc1cc(/C=C2\SC(=S)N(Cc3ccco3)C2=O)c(C)n1-c1ccccc1	?	3.01µM	·	5.17µM	3.55µM
Cc1cccc(OCCN2C(=O)C(=O)c3cccc(C)c32)c1	–	–	–	–	–
Cn1c(SCc2ccc(F)cc2)nnc1-c1cccs1	2.24µM	19µM	?	?	3.98µM
O=C(O)Cc1sc(Nc2ccc(Cl)cc2)nc1-c1cccs1	?	13µM	14µM	?	3.5µM
CC(=O)Nc1nnc(COc2ccc(Cl)cc2)s1	3.2µM	15µM	11µM	15µM	3.5µM
CCOC(=O)C1CCN(S(=O)(=O)c2cc(-c3onc(C)c3C)ccc2C)CC1	·	–	·	·	·
O=C(NC(Cc1c[nH]c2ccccc12)C(=O)O)c1ccccc1 (stereo not given)	–	–	?	–	–
CCc1cccc(NC(=O)c2oc3ccc4c(c3c2C)C(=O)CC(C)(C)O4)c1	·	0.849µM	·	·	·
CCS(=O)(=O)N1CCN(c2nc(-c3ccccc3)cs2)CC1	–	19µM	–	?	–
SMILES	NPC1 promoter act	FLuc modulator	SMN2 splice enh	ELG1 genotox	Rab9 prom act
Cc1cc(C)c2c(N)c(C(=O)NCC3CCCCC3)sc2n1	?	24µM	11µM	11µM	?
Cc1cc(/C=C2/C(=N)N3C(=NC2=O)SN=C3S(C)(=O)=O)c(C)n1-c1ccc(F)cc1	–	1.5µM	?	?	–
O=C(CNC(=O)Cc1ccccc1)N=Nc1c(O)[nH]c2ccccc12	–	–	·	–	–
COc1ccc(-c2nc3ccc(Cl)cn3c2Nc2ccc(C)cc2)cc1	·	–	–	·	·
CCC(C)NCC(=O)Nc1ccc(-c2nc3cc(NC(=O)CNC(C)CC)ccc3o2)cc1 (stereo not given)	–	–	?	–	–
O=C(Cc1c(F)cccc1Cl)NNC(=O)c1cccs1	·	·	·	–	·
COc1ccc(C(=O)Oc2ccc(F)cc2C(=O)/C=C/c2ccc(OC)c(OC)c2)cc1	–	–	–	–	–
CC(=O)Nc1cccc(-c2csc(Nc3ccc(Cl)cn3)n2)c1	2µM	2.4µM	11µM	?	3.2µM
Cc1ccc(S(=O)(=O)N2CCOCC2)cc1C(=O)Nc1ccc(-c2cn3ccsc3n2)cc1	–	?	–	–	–
COc1ccc(Cl)cc1C(=O)Nc1nc2ccccc2[nH]1	?	0.085µM	·	?	?
Cc1c(NC(=O)c2cccs2)cccc1NC(=O)c1cccs1	–	–	·	–	–
CC1=NN(c2ccccc2)C(=O)C1c1ccccc1 (stereo not given)	–	–	–	–	–
Cc1ccc(C(=O)Nc2ccc(Cl)cn2)cc1	–	1.3µM	7.9µM	2.3µM	?
COc1ccc(-c2noc(CCC(=O)Nc3ccc4c(c3)OCCO4)n2)cc1	–	17µM	–	–	–
